Assay outcomes (PubChem BioAssay)
KCNH2 WT inh – KCNH2 (human, wildtype) channel inhibition; Q12809; U2OS, BacMam KCNH2, thallium flux FluxOr; hits give low values; activity change, % at 1.84 µM; 340,000 tested, 0.37% active; AID 720551;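 active = maximum activity change below -70%; inconclusive = maximum activity change between -70% and -50%; inactive = maximum activity change above -50%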; also: % is scaled to controls: 0 for no effect and ±100 for the full control effect
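U2OS cells transduced with wild-type KCNH2 virus are loaded with FluxOr dye for 45 min, and thallium flux is measured in kinetic reads before and after stimulation buffer. Rate constants are normalized to DMSO controls.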
KCNH2 3.1 block – inhibitors of human KCNH2 3.1 potassium channel isoform. U2OS KCNH2 3.1, thallium flux FluxOr; hits give low values. activity change, % (tested at about 1.8 µM). 340,000 tested, 0.95% active. AID 720553;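 active = maximum activity change below -70%; inconclusive = maximum activity change from -70% to -50%; inactive = maximum activity change above -50%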;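 also: thallium influx rate constant from kinetic fluorescence after stimulation buffer; % is scaled to controls: 0 for no effect and ±100 for the full control effect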
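Steps: virus added to U2OS suspension (4 h, RT, dark); medium with 10% FBS added, cells plated, 37 C overnight; FluxOr/Red40 loading buffer 45 min RT; stimulation buffer, 2 min kinetic read; rate constant normalized.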
TSG101-PTAP inh – blocks PTAP/TSG101 interaction to inhibit HIV-1 budding; Q99816; Potency, µM (titrated, usually from 115 µM), for inactives: top-dose activity change, negative = inhibition, most hits filed as inhibitors; 340,000 tested, under 10 active; Fluorescence polarization, FITC-PTAP peptide / Tsg101 binding; active = well fitted inhibition curve with a large enough effect in the main read-out, with a control signal flat, not every such curve was filed as active; inconclusive = small, poorly fitted or top-dose-only effect, or effect the other way, or a change in a side signal; inactive = no such curve, though single readings can be large or run the other way; also: potency is read from the fitted curve at half-maximal effect; % of control where 0% means no effect
Target sequence (Q99816 whole entry, looked up): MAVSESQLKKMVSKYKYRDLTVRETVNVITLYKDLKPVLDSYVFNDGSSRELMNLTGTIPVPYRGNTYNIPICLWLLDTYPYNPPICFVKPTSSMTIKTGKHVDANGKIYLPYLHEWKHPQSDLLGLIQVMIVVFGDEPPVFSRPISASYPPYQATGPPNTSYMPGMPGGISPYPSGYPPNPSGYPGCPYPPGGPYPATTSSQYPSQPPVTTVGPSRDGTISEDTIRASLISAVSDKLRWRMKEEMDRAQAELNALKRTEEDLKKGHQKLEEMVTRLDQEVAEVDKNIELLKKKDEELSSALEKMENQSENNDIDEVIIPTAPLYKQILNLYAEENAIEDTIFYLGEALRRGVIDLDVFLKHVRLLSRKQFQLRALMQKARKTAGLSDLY
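Fluorescence polarization binding of Tsg101 binding domain (10 uM final) to FITC-labeled PTAP peptide (50 nM final) in HEPES pH 7.5 buffer with NaCl, Tween 20, EDTA, TCEP. Compounds added before peptide; binding 20 min at RT.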
Glioma ERSR ind – ER stress response induction in glioma. Potency, µM, for the others: at the highest dose activation, usual class: activators. 420,000 tested, 0.02% active. U87-MG GRP78 promoter luciferase reporter, 16 h; active = well fitted activation curve with a large enough effect; inconclusive = small, poorly fitted or top-dose-only effect; inactive = no such curve, though single readings can be large or run the other way; also: potency is read from the fitted curve at half-maximal effect; series mostly up to about 76 µM; % of control where 0% means no effect; nearly all actives have a fitted effect of over 35% in size
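Stably transfected U87-MG human glioma cells carrying a GRP78-based luminescent sensor were seeded at 1000 cells/well, pin-dosed with compounds and incubated 16 h. Luciferase reagent was then added, and end-point luminescence was read after 10 min at room temperature.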
TRPML1 inh – blocks the human TRPML1 channel; TRPML1-inducible cells, Ca2+ dye fluorescence, FDSS; hits give low values; inhibition of EC80 agonist-evoked calcium signal; activity change, negative = inhibition, % (no concentration beside the values); 390,000 tested, 0.02% active; AID 624415; in the data active = activity change below about -50%; inconclusive = between about -30% and that limit;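 also: stimulus is agonist 54-4 at its EC80 concentration; % is scaled to controls: 0 for no effect and ±100 for the full control effect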
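TRPML1-DL cells, Tet-induced overnight (~16 h, 37 °C) at 1,500 cells/well, were loaded with Ca8 no-wash dye plus quencher for 45-90 min at room temperature. Compounds were pinned during FDSS kinetic reading; agonist 54-4 at EC80 (4 uM final) then added.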
TRPML1 agonist – activates the human TRPML1 channel | TRPML1-expressing cells, Ca2+ dye fluorescence, FDSS | 410,000 tested, 0.12% active | activation, % (no concentration beside the values) | AID 624414 | Q9GZU1; in the data active = activation above about 50%; inconclusive = mostly about 30% to 49%; also: 0% is about no effect
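Calcium fluorescence on an FDSS kinetic reader gave the read-out. Tet-induced TRPML1-DL cells were plated overnight, dye-loaded (Ca8 with quencher, 45-90 min, room temperature, dark), then read 110 s after compound addition, and again 110 s after 4uM final 54-4 (EC80).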
An asterisk follows results filed as active; ? = inconclusive; . = no result shown. An excerpt weighted towards active compounds, which were near 1% of everything screened.

SMILES	KCNH2 WT inh	KCNH2 3.1 block	TSG101-PTAP inh	Glioma ERSR ind	TRPML1 inh	TRPML1 agonist
C[C@@H]1CN(Cc2ccc3c(c2)CN(C(=O)c2ccc(Oc4ccccc4)o2)CCO3)C[C@H](C)O1	.	.	.	-5%	.	.
CCCC[C@@H](CC)COC(=O)C[C@H](C(=O)OC[C@H](CC)CCCC)S(=O)(=O)O	.	.	.	-6%	.	.
O=C1OCCN1CCNCc1cn(-c2ccc(F)cc2)nc1-c1ccccc1Cl	-150*	-7	2%	-6%	28	0
Cc1ccc2c(CN3CCN(Cc4ccc5c(c4)OCO5)CC3)cc(=O)oc2c1C	41	-31	0%	-3%	3	1
O=C(NCc1cccnc1)c1ccc(CS(=O)(=O)Cc2ccc(Cl)cc2)o1	-9	-9	-9%	-2%	4	4
C=CCN1C=C/C(=C\C=C(C#N)C#N)c2ccccc21	-1	-10	12%	0%	3	1
Cc1ccc(CN2CCN(CCCc3ccccc3)CC2CCO)cc1 (stereo not drawn)	10	-75*	-1%	-3%	3	-1
COc1ccc(NS(=O)(=O)c2cccc(C(=O)NCC(c3ccccc3)N(C)C)c2)cc1 (stereo not drawn)	2	1	-4%	-1%	3	0
Fc1ccc(Cn2nnc(-c3ccc(Cl)cc3)n2)cc1	-9	3	0%	1%	-5	2
CCCC(C)C(=O)Nc1ncc(S(=O)(=O)c2ccc([N+](=O)[O-])cc2)s1 (stereo not drawn)	-102*	-106*	2%	-3%	-3	28
CSc1ccc(CN(C)CC(=O)NCc2ccccc2)cc1	14	-8	-2%	-1%	-1	0
CCOC(=O)c1nnn(CC(=O)N2N=C(c3ccc(Cl)cc3)CC2c2ccccc2)c1C(=O)OCC (stereo not drawn)	-12	-71*	-1%	-4%	-10	-1
CCN(CC)c1nc(C=Cc2ccc(N(C)C)cc2)c2nccnc2n1	-107*	-99*	.	-6%	-3	64*
C[N+](C)(C)CC(O)CC(=O)O (stereo not drawn)	-295*	14	0%	1%	7	-1
O=C(NCC1Cc2cc(F)cc(-c3cnccn3)c2O1)c1cccc(Cl)c1 (stereo not drawn)	.	.	.	0%	.	.
CN(C)c1ccc(C=Cc2nccc3ccccc23)cc1	.	.	.	5%	.	13
COc1ccc2c(c1)-c1nc(-n3ncc(C(=O)N(C)CC4CCCN(C)C4)c3C)ncc1CC2 (stereo not drawn)	.	.	.	-5%	.	.
Cc1oc(-c2ccccc2NC(=O)C2CCC2)nc1CNC(=O)c1ccccn1	.	.	.	6%	.	.
CCCCc1cc2c(=O)c(C(=O)OC)c[nH]c2cc1OCc1ccccc1	.	.	.	-2%	.	.
C(=C\c1ccco1)/C1=NN(c2ccccc2)C(c2ccco2)C1 (stereo not drawn)	1	-7	3%	3%	5	1
O=C(Nc1cccc(-c2csc(Nc3ccccc3)n2)c1)c1ccccc1	19	-79*	-2%	-4%	-10	1
CCOC(=O)/C(C#N)=C1/C=CN(c2ccccc2)C=N1	14	4	-3%	1%	18	1
O=C(NCCN1CCN(C(=O)c2ccc(Br)cc2)CC1)c1ccc(Br)cc1	-4	-83*	-2%	4%	-2	-1
Cc1cnc(-n2ncc(C(=O)N(C)Cc3cccc4ncccc34)c2C(C)C)nc1-c1ccc(F)cc1	.	.	.	-1%	.	.
Cc1ccc(-n2ncc3c(=O)n(CC(=O)Nc4cccc(Cl)c4)cnc32)cc1C	6	-83*	-1%	-6%	0	0
COCCn1c2nc(=O)n(-c3ccccc3)c(=O)c-2nc2ccccc21	7	1	.	-8%	-9	59*
C=CCN(c1ccccc1)S(=O)(=O)c1cccc(C(=O)NCc2ccco2)c1	-241*	-173*	0%	-1%	80	3
O=S(=O)(c1ccc(Cl)cc1)N1CCN(c2nc(-c3cccs3)nc3ccccc23)CC1	0	-90*	0%	0%	0	0
